# Data as given in the supplement of paper PMC4466140.
# Molecular target: AgAbp1
# Assay: SPOT peptide array binding signal intensity (averaged, normalized) (arbitrary units (background-subtracted, floor 0; scale differs between SH3 domains)); higher = stronger binding of the SH3 domain to the peptide
# Method: (§1)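 GST-tagged SH3 domains from S. cerevisiae (Sc), A. gossypii (Ag), C. albicans (Ca) and S. pombe (Sp) were incubated at 10 ug/ml overnight at 4 C on cellulose SPOT membranes carrying 292 synthetic 15-mer peptides mined from the S. cerevisiae proteome (cysteines replaced by serines). Binding was detected with anti-GST antibody, HRP secondary and chemiluminescence, quantified with Genespotter, and reported as normalized spot intensities averaged over biological replicates.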
row,Binder,SPOT peptide array binding signal intensity
1,NLKKRPPTAPQRKIS,2190

# Molecular target: AgBbc1
# Assay: as above
# Method: as §1
row,Binder,SPOT peptide array binding signal intensity
1,NLKKRPPTAPQRKIS,265

# Molecular target: AgBem1-D1
# Assay: as above
# Method: as §1
row,Binder,SPOT peptide array binding signal intensity
1,NLKKRPPTAPQRKIS,28.5

# Molecular target: AgBzz1-D1
# Assay: as above
# Method: as §1
row,Binder,SPOT peptide array binding signal intensity
1,NLKKRPPTAPQRKIS,277

# Molecular target: AgBzz1-D2
# Assay: as above
# Method: as §1
row,Binder,SPOT peptide array binding signal intensity
1,NLKKRPPTAPQRKIS,199

# Molecular target: AgCyk3
# Assay: as above
# Method: as §1
row,Binder,SPOT peptide array binding signal intensity
1,NLKKRPPTAPQRKIS,≤ 0

# Molecular target: AgFus1
# Assay: as above
# Method: as §1
row,Binder,SPOT peptide array binding signal intensity
1,NLKKRPPTAPQRKIS,110

# Molecular target: AgHof1
# Assay: as above
# Method: as §1
row,Binder,SPOT peptide array binding signal intensity
1,NLKKRPPTAPQRKIS,60

# Molecular target: AgHse1
# Assay: as above
# Method: as §1
row,Binder,SPOT peptide array binding signal intensity
1,NLKKRPPTAPQRKIS,1520

# Molecular target: AgLsb1
# Assay: as above
# Method: as §1
row,Binder,SPOT peptide array binding signal intensity
1,NLKKRPPTAPQRKIS,2.25

# Molecular target: AgLsb4
# Assay: as above
# Method: as §1
row,Binder,SPOT peptide array binding signal intensity
1,NLKKRPPTAPQRKIS,109

# Molecular target: AgMyo5
# Assay: as above
# Method: as §1
row,Binder,SPOT peptide array binding signal intensity
1,NLKKRPPTAPQRKIS,≤ 0

# Molecular target: AgNbp2
# Assay: as above
# Method: as §1
row,Binder,SPOT peptide array binding signal intensity
1,NLKKRPPTAPQRKIS,245

# Molecular target: AgRvs167
# Assay: as above
# Method: as §1
row,Binder,SPOT peptide array binding signal intensity
1,NLKKRPPTAPQRKIS,13.5

# Molecular target: AgSho1
# Assay: as above
# Method: as §1
row,Binder,SPOT peptide array binding signal intensity
1,NLKKRPPTAPQRKIS,33.5

# Molecular target: AgSla1-D1-D2
# Assay: as above
# Method: as §1
row,Binder,SPOT peptide array binding signal intensity
1,NLKKRPPTAPQRKIS,370

# Molecular target: AgSla1-D3
# Assay: as above
# Method: as §1
row,Binder,SPOT peptide array binding signal intensity
1,NLKKRPPTAPQRKIS,28.2

# Molecular target: CaAbp1-D1
# Assay: as above
# Method: as §1
row,Binder,SPOT peptide array binding signal intensity
1,NLKKRPPTAPQRKIS,5270

# Molecular target: CaAbp1-D2
# Assay: as above
# Method: as §1
row,Binder,SPOT peptide array binding signal intensity
1,NLKKRPPTAPQRKIS,6470

# Molecular target: CaBbc1
# Assay: as above
# Method: as §1
row,Binder,SPOT peptide array binding signal intensity
1,NLKKRPPTAPQRKIS,646

# Molecular target: CaBem1-D1
# Assay: as above
# Method: as §1
row,Binder,SPOT peptide array binding signal intensity
1,NLKKRPPTAPQRKIS,48.5

# Molecular target: CaBzz1-D1
# Assay: as above
# Method: as §1
row,Binder,SPOT peptide array binding signal intensity
1,NLKKRPPTAPQRKIS,727

# Molecular target: CaBzz1-D2
# Assay: as above
# Method: as §1
row,Binder,SPOT peptide array binding signal intensity
1,NLKKRPPTAPQRKIS,2010

# Molecular target: CaCyk3
# Assay: as above
# Method: as §1
row,Binder,SPOT peptide array binding signal intensity
1,NLKKRPPTAPQRKIS,3

# Molecular target: CaFus1
# Assay: as above
# Method: as §1
row,Binder,SPOT peptide array binding signal intensity
1,NLKKRPPTAPQRKIS,254

# Molecular target: CaHof1
# Assay: as above
# Method: as §1
row,Binder,SPOT peptide array binding signal intensity
1,NLKKRPPTAPQRKIS,1

# Molecular target: CaHse1
# Assay: as above
# Method: as §1
row,Binder,SPOT peptide array binding signal intensity
1,NLKKRPPTAPQRKIS,34.5

# Molecular target: CaLsb1
# Assay: as above
# Method: as §1
row,Binder,SPOT peptide array binding signal intensity
1,NLKKRPPTAPQRKIS,≤ 0

# Molecular target: CaLsb4
# Assay: as above
# Method: as §1
row,Binder,SPOT peptide array binding signal intensity
1,NLKKRPPTAPQRKIS,942

# Molecular target: CaMyo5
# Assay: as above
# Method: as §1
row,Binder,SPOT peptide array binding signal intensity
1,NLKKRPPTAPQRKIS,4.5

# Molecular target: CaNbp2
# Assay: as above
# Method: as §1
row,Binder,SPOT peptide array binding signal intensity
1,NLKKRPPTAPQRKIS,764

# Molecular target: CaRvs167
# Assay: as above
# Method: as §1
row,Binder,SPOT peptide array binding signal intensity
1,NLKKRPPTAPQRKIS,32

# Molecular target: CaRvs167-3
# Assay: as above
# Method: as §1
row,Binder,SPOT peptide array binding signal intensity
1,NLKKRPPTAPQRKIS,67.8

# Molecular target: CaSho1
# Assay: as above
# Method: as §1
row,Binder,SPOT peptide array binding signal intensity
1,NLKKRPPTAPQRKIS,170

# Molecular target: CaSla1-D1-D2
# Assay: as above
# Method: as §1
row,Binder,SPOT peptide array binding signal intensity
1,NLKKRPPTAPQRKIS,1470

# Molecular target: CaSla1-D3
# Assay: as above
# Method: as §1
row,Binder,SPOT peptide array binding signal intensity
1,NLKKRPPTAPQRKIS,6.5

# Molecular target: ScAbp1
# Assay: as above
# Method: as §1
row,Binder,SPOT peptide array binding signal intensity
1,NLKKRPPTAPQRKIS,2890
